Data on 21 molecules can be found in PubChem BioAssay (NCATS).

In assay [1] the target is T1, Hexokinase-4 (Homo sapiens) + Glucokinase regulatory protein (Homo sapiens) (UniProt P35557+Q14397). Kind of assay: qHTS assay for inhibitors of recombinant human GCK-GKRP interaction: ADP-Glo assay (AID 743206; active means well fitted curve in the direction sought with a large enough effect; an effect the other way counts as inactive or inconclusive;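 further: plate controls were DMSO plus enzyme for no effect and no enzyme for full effect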). The procedure, abridged: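 Pin-transferred compounds meet a 15 nM GST-GCK/15 nM FLAG-GKRP/2 uM S6P mix (dispense concentrations). ATP is then added to 0.4 mM final with 5 mM glucose, and the reaction runs 60 min at room temperature. ADP is quantified luminescently.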
T1 sequence (P35557 whole entry, looked up): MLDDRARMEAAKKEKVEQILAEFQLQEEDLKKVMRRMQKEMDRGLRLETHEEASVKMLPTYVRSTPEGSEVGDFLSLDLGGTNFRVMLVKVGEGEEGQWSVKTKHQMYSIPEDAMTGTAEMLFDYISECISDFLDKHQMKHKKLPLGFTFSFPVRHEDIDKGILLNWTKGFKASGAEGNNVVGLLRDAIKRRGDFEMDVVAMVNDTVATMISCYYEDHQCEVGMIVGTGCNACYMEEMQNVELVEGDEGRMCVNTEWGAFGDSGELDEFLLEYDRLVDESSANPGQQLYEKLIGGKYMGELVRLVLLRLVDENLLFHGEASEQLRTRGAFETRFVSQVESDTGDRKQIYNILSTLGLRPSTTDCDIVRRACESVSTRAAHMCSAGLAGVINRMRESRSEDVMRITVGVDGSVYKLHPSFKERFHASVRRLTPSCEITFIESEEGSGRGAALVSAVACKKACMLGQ
T1 sequence (Q14397 whole entry, looked up): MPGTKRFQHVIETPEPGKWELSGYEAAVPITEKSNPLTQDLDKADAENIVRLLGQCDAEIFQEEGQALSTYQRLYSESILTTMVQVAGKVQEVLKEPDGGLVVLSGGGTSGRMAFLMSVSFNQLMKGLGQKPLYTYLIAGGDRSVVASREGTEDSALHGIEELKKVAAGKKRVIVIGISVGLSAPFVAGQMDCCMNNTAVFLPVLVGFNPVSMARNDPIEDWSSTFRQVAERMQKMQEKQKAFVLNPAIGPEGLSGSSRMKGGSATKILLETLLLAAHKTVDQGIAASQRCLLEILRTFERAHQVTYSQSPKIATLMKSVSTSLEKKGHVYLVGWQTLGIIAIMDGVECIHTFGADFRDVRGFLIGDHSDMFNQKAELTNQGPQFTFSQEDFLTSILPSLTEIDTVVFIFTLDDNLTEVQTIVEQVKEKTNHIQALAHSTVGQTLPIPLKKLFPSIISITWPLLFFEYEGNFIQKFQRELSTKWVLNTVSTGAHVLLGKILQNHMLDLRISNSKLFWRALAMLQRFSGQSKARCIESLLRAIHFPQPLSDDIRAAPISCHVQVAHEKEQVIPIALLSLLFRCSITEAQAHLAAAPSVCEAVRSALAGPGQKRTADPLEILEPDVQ
(In general: In qHTS, concentration-response curves come from the screen itself.)

Assay [2] has as its target T1, Hexokinase-4 (Homo sapiens) + Glucokinase regulatory protein (Homo sapiens). Kind of assay: qHTS assay for inhibitors of recombinant human GCK-GKRP interaction: HTRF assay (AID 743207; active means well fitted curve in the direction sought with a large enough effect; an effect the other way counts as inactive or inconclusive;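 further: 0% = DMSO with GCK present and -100% = DMSO wells lacking GCK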). The procedure, abridged:
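GST-GCK and FLAG-GKRP (5 nM each) were combined with 2 uM S6P in pH 7.1 Hepes/MgCl2/KCl/DTT buffer, then compound and anti-FLAG XL665/anti-GST K antibodies were added. After 60 min at room temperature, HTRF 665/615 nm emission was read.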

The nature of assay [3]: qHTS Assay for Identifying Gametocytocidal Compounds (AID 743244; active means well fitted curve in the direction sought with a large enough effect; an effect the other way counts as inactive or inconclusive; further: potency means the concentration at half of the fitted maximal effect;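 on max response: on the % scale 0 is the no-effect control and ±100 the full control effect; actives lower the fluorescent signal which means gametocytes are killed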). As to conditions: P. falciparum 3D7 stage III-V gametocytes, alamarBlue, 72 h; max response: stronger effect = lower value. In a few lines:
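Viability read-out was resazurin reduction (alamarBlue, 24 h) measured at Ex 525/Em 598 nm. Beforehand, late-stage (III-V) 3D7 P. falciparum gametocytes at 20,000 cells/well were incubated with compound 72 h at 37C under 5% CO2.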

Assay [4] can be described thus: qHTS profiling of the MIPE4 collection as inhibitors of Plasmodium falciparum (3D7) proliferation (AID 743344).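 Further: scaled between DMSO vehicle wells and 0.29 µM artemisinin as full inhibition.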 As to conditions: P. falciparum 3D7 in erythrocytes, SYBR Green DNA fluorescence, 72 h; at 28.5 µM (top of the series) unless noted. In a few lines: (§1)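 Parasite DNA was quantified by SYBR Green I fluorescence (ex 485, em 535 nm) after overnight lysis in saponin/Triton buffer at room temperature. Cultures at 0.3% parasitemia and 2.5% hematocrit were first exposed to compound for 72 h at 37 C; signals were normalised to artemisinin (0.29 uM) and vehicle wells.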

Assay [5] is described as follows: qHTS profiling of the MIPE4 collection as inhibitors of Plasmodium falciparum (DD2) proliferation (Rep 2) (AID 743346). As to conditions: P. falciparum Dd2 in erythrocytes, SYBR Green DNA, 72 h; at 28.5 µM (top of the series) unless noted. The procedure, abridged: as §1
A short description of assay [6]: qHTS profiling of the MIPE4 collection as inhibitors of Plasmodium falciparum (HB3) proliferation (AID 743347).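 Further: plate controls were DMSO vehicle wells for no effect and artemisinin wells for full effect.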 As to conditions: P. falciparum HB3 in erythrocytes, SYBR Green DNA, 72 h; at 28.5 µM (top of the series) unless noted. The procedure, abridged:
as §1

The conditions of assay [7]: Ebola virus entry assay, green fluorescence channel.
For assay [8] the following is noted: Ebola virus entry assay, blue channel fluorescence.
For assay [9] the following is noted: Ebola virus entry assay, ratio channel.
A short description of assay [10]: qHTS assay for small molecule agonists of the antioxidant response element (ARE) signaling pathway measured by Nrf2-dependant transcriptional activity - cell viability counter screen (AID 720653; active means well fitted curve in the direction sought with a large enough effect in the repeat runs; an effect the other way counts as inactive or inconclusive; further: on the % scale 0 is the no-effect control and ±100 the full control effect). Conditions: ARE-bla HepG2 viability, CellTiter-Glo ATP luminescence, 16 h; max response: stronger effect = lower value. The procedure, abridged: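 Cytotoxicity counter screen: intracellular ATP quantified by CellTiter-Glo luminescence in the same ARE-bla HepG2 plates, after 16 h compound exposure and a 2 h beta-lactamase substrate step.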

The nature of assay [11]: qHTS assay for small molecule agonists of the antioxidant response element (ARE) signaling pathway measured by Nrf2-dependant transcriptional activity (AID 720636; active means well fitted curve in the direction sought with a large enough effect in the repeat runs; an effect the other way counts as inactive or inconclusive;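 further: HepG2 cells with an ARE-driven luciferase reporter; % of control where 0% means no effect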). In a few lines: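 Cells: ARE-luc HepG2 with Nrf2-responsive luciferase. Medium contained 1% dialyzed FBS. Compound exposure lasted 16 hr at 37 C and 5% CO2, followed by ONE-Glo luciferase detection.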
A short description of assay [12]: qHTS profiling for inhibitors of Plasmodium falciparum (3D7) proliferation (AID 743322).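 Further: infected erythrocytes exposed to compound for 72 h before lysis; 100% = DMSO vehicle wells and 0% = 0.29 µM artemisinin.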 Conditions: P. falciparum 3D7 proliferation; at 28.7 µM (top of the series). In a few lines:
as §1

Assay [13] can be described thus: qHTS profiling for inhibitors of Plasmodium falciparum (DD2) proliferation (AID 743323). As to conditions: lower = more inhibition; at 28.7 µM (top of the series). In a few lines: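 1536-well qHTS; infected RBCs 0.3% parasitemia/2.5% Hct final; cpd 72 h 37 C 5% CO2; lysis buffer + SYBR Green I, o/n RT dark; FI 485/535; norm. to 0.29 uM artemisinin and DMSO, plate-stack corrected.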

Assay [14] is described as follows: qHTS profiling for inhibitors of Plasmodium falciparum (HB3) proliferation (AID 743324; active means well fitted curve in the direction sought with a large enough effect; an effect the other way counts as inactive or inconclusive;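 further: 100% = DMSO vehicle wells and 0% = artemisinin-treated control wells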). As to conditions: Plasmodium falciparum HB3 blood-stage proliferation; at 28.7 µM (top of the series). The procedure, abridged: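 SYBR Green fluorescence (485 ex/535 em) of lysed cultures, incubated overnight at room temperature in the dark, quantifies parasite DNA. Infected erythrocytes at 0.3% parasitemia and 2.5% hematocrit were exposed 72 h; values normalized to DMSO and 0.29 uM artemisinin controls.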

Assay [15] is described as follows: qHTS profiling of the MIPE4 collection as inhibitors of Plasmodium falciparum (DD2) proliferation (AID 743345). As to conditions: P. falciparum Dd2 in erythrocytes, SYBR Green DNA, 72 h; at 28.5 µM (top of the series) unless noted. The procedure, abridged:
as §1

Several values for one entry are separate records, joined by “and”; a condition that tells them apart may be missing. Equal entries are not always repeated. Records with an inconclusive call do not appear. For some of these results: Results with a measured potency or affinity are listed apart. Activity calls are given as the source filed them. Unless noted, how the calls were made is not given here.
Wherever efficacy is given: 0% is about no effect.

As usually defined, the AC50 is the midpoint of the concentration-response curve, whichever way the signal moves. Turning to `O=c1[nH]c2ccccc2n1CCCN1CCC(n2c(=O)[nH]c3cc(Cl)ccc32)CC1`, the result in assay [1] and in assay [2] was inactive. Further, the max response in [3] is -7.84% (inactive) and 21.7% (inactive). In assay [4], this molecule had a parasite growth, % of DMSO control of 26.8%. Besides, in [5], the parasite growth, % of control (lower = inhibition) was 31.2%. Besides, the growth, % of control in assay [6] turned out to be 14%. Moreover, the efficacy in [7] is 125% (inactive). Moreover, the AC50 was 39.8 µM (active) in assay [8] and 25.1 µM (active) in [9].

As to `CC(CCc1ccccc1)NC(C)C(O)c1ccc(O)cc1` (centres undefined), the result in assay [1] and in assay [2] was inactive. Besides, the max response in assay [3] was 2.74% (inactive) and 19.3% (inactive). For the same molecule, in assay [7], the efficacy is 36.4% (inactive). Moreover, the AC50 in assay [8] and in assay [9] was 35.5 µM (active) throughout.

Consider `CC(C)=CCOc1c2occc2cc2ccc(=O)oc12`, for which the result in assay [1], in [2] and in [9] was inactive. Also, the max response in [3] was -4.41% (inactive) and 18.6% (inactive). For the same molecule, the efficacy in [7] is 19.5% (inactive). Moreover, the AC50 in assay [8] is 25.1 µM (active).

Consider `O=C1NCN(c2ccccc2)C12CCN(CC1COc3ccccc3O1)CC2` (centres undefined), for which the outcome in assay [1], in [2], in assay [8] and in [9] was inactive. Further, the max response in [3] was -1.23% (inactive) and 22.3% (inactive). Moreover, the efficacy in [7] is -42.1% (inactive).

On to `N#CC(C#N)=Cc1ccc(O)c(O)c1`, for which the outcome in assay [1], in [2], in assay [8] and in assay [9] was inactive. Further, in assay [3], the max response was 25.4% (inactive). For the same molecule, the efficacy in [7] is -17.1% (inactive).

`CCN(CC)C(=O)N[C@@H]1C=C2c3cccc4[nH]cc(c34)C[C@@H]2N(C)C1`: the Potency in assay [3] was 20 µM (active). Moreover, in assay [7], the efficacy was 16% (inactive). Also, the result in assay [8] and in assay [9] was inactive.

As for `CC[N+]1(C)CCCC(OC(=O)C(O)(c2ccccc2)c2ccccc2)C1` (centres undefined), the max response in [3] was -8.23% (inactive). Also, in assay [7], the efficacy was 26% (inactive). Further, the outcome in assay [8] and in assay [9] was inactive.

Turning to `CCCN1CCC[C@@H]2Cc3[nH]ncc3C[C@H]21`, the outcome in assay [1], in assay [2], in assay [8] and in assay [9] was inactive. In assay [3], the max response was -4.72% (inactive) and 8.32% (inactive) and 17.4% (inactive). Moreover, the efficacy in assay [7] was -15.1% (inactive).

On to `c1ccc(C2CC2)c(OCC2=NCCN2)c1`, for which the result in [1], in assay [2] and in assay [9] was inactive. For the same molecule, the max response in assay [3] is -3.84% (inactive) and 23.7% (inactive). Further, the efficacy in assay [7] is 46.8% (inactive). Moreover, in assay [8], the AC50 is 39.8 µM (active).

As to `NC(=Nc1ccccc1)Nc1ccccc1`, the max response in assay [10] was 3.18% (inactive). In addition, in assay [7], the efficacy is -28.5% (inactive). Further, the AC50 in assay [8] was 3.16 µM (active). Moreover, the result in assay [9] was inactive.

In the case of `Oc1cc(Cl)ccc1Oc1ccc(Cl)cc1Cl`, the Potency result in assay [11] is “inactive”. In addition, the max response in assay [10] is -9.95% (inactive). Moreover, in [12], the remaining parasite growth % (stronger effect = lower value) worked out at 0.738%. The same molecule showed an activity, percent of control in [13] of 2.03%. This molecule returned a remaining proliferation (% of control), lower = more inhibition in assay [14] of 1.17%. The molecule further displayed a parasite growth, % of DMSO control in assay [4] of 6.59%. Also, the parasite growth remaining, % of DMSO control (lower = more inhibition) in assay [15] came out at 8.79%. In addition, the parasite growth, % of control (lower = inhibition) in assay [5] was determined as 20.6%. The molecule further gave a growth, % of control in [6] of 5.41%. For the same molecule, the efficacy in [7] is -133% (inactive). Also, the AC50 was 15.8 µM (active) in assay [8]; 7.08 µM (active) and 14.1 µM (active) in assay [9].

On to `CN1C[C@H](CNC(=O)OCc2ccccc2)C[C@@H]2c3cccc4c3c(cn4C)C[C@H]21`, for which the result in assay [1] and in assay [2] was inactive. Besides, the max response in [3] was -4.3% (inactive). Moreover, in assay [7], the efficacy was 74.4% (inactive). For the same molecule, the AC50 is 6.31 µM (active) in assay [8] and 3.98 µM (active) in [9].

`FC(F)(F)c1cccc(C2=CCN(CCc3ccc4ccccc4c3)CC2)c1`: in assay [3], the max response was 11.8% (inactive). Moreover, the efficacy in assay [7] was -24.5% (inactive). In addition, the outcome in [8] and in [9] was inactive.

With `c1ccc2c(c1)OCC(C1=NCCN1)O2` (centres undefined), the outcome in assay [1], in assay [2], in assay [8] and in assay [9] was inactive. Further, the Potency in assay [3] was 6.31 µM (active) and 3.55 µM (active). For the same molecule, the efficacy in assay [7] is 12.1% (inactive).

Consider `Cc1cccc(C)c1NC1=NCCCS1`, for which the outcome in [1], in assay [2], in assay [8] and in assay [9] was inactive. Also, in assay [3], the max response is 0.533% (inactive) and 4.4% (inactive). The efficacy in assay [7] was -17.5% (inactive).

As for `CC(C)(C)NCC(O)c1cc(Cl)c(N)c(Cl)c1` (centres undefined), in assay [3], the max response is -5.19% (inactive). Besides, in assay [7], the efficacy is -12% (inactive). The call in assay [8] and in assay [9] was inactive.

Regarding `O=C(NC(O)C(Cl)(Cl)Cl)NC(O)C(Cl)(Cl)Cl` (centres undefined), the max response in assay [3] was -4.63% (inactive). The efficacy in assay [7] is 18% (inactive). The molecule was classed as inactive in assay [8] and in [9].

The molecule `COC[C@@H](NC(C)=O)C(=O)NCc1ccccc1` showed a parasite growth, % of DMSO control in assay [4] of 371%. Also, in assay [15], the parasite growth remaining, % of DMSO control (lower = more inhibition) was found to be 113%. Further, in assay [5], the parasite growth, % of control (lower = inhibition) was 165%. For the same molecule, in [6], the growth, % of control amounted to 737%. Further, the efficacy in assay [7] is -31.5% (inactive). The molecule was called inactive in [8] and in assay [9].

As for `NP(N)(=O)NC(=O)c1ccc(F)cc1`, the max response in [3] was -2.45% (inactive). Moreover, the efficacy in [7] was -25% (inactive). Also, the call in assay [8] and in assay [9] was inactive.

As to `Clc1cccc(N2CCNCC2)c1`, in assay [3], the max response was 0.639% (inactive). Moreover, the efficacy in assay [7] was 26.6% (inactive). The outcome in [8] and in assay [9] was inactive.

Regarding `CC(O)(CS(=O)(=O)c1ccc(F)cc1)C(=O)Nc1ccc(C#N)c(C(F)(F)F)c1` (centres undefined), the result in assay [1] and in assay [2] was inactive. For the same molecule, in assay [3], the max response is 4.22% (inactive) and -26.1% (inactive). In [12], this molecule gave a remaining parasite growth % (stronger effect = lower value) of 91.3%. The activity, percent of control in assay [13] stood at 89.3%. Further, the remaining proliferation (% of control), lower = more inhibition in assay [14] stood at 70.9%. Besides, the parasite growth, % of DMSO control in [4] is 61.4%. Besides, in [15], the parasite growth remaining, % of DMSO control (lower = more inhibition) was determined as 102%. Also, the parasite growth, % of control (lower = inhibition) in [5] came to 64.8%. The growth, % of control in [6] was found to be 81.9%.
